These results are taken from article PMC7862700, “An all-to-all approach to the identification of sequence-specific readers for epigenetic DNA modifications on cytosine”.

Holding throughout (assay): DAPPL (digital affinity profiling via proximity ligation, sequencing); 10 mM Tris-HCl pH 7.5, 50 mM NaCl, 1 mM DTT, 4% glycerol, room temperature, 30 min; GST-TFs on glutathione beads, 16-mer random dsDNA library, 0.1% formaldehyde crosslink after washing; high values mean tight binding
In one experiment the target is T1, FEV (Homo sapiens, UniProt Q99581 1-238).
T1 sequence: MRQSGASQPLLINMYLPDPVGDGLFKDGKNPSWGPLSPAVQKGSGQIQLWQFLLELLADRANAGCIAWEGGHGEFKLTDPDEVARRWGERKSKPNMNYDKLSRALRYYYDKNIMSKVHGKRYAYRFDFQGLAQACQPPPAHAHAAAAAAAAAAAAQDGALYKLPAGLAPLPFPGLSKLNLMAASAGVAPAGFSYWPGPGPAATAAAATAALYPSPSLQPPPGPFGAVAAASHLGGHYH
Conditions: protein: recombinant; tags: N-terminal GST; dsDNA, one strand shown. The essentials:
(§1)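 Pools of DNA-barcoded human transcription factors, expressed in yeast as GST fusions on glutathione beads and combined with a tag-only sample, were incubated with 200 nmole of a 16-mer random double-stranded DNA library. Incubation took 30 min at room temperature in Tris/NaCl/DTT/glycerol buffer and was followed by washing, 0.1% formaldehyde crosslinking, proximity ligation (BsaI/T4 ligase, 1 h, 37 °C), PCR amplification and sequencing on an Illumina NextSeq500. Binding signal is the ratio of a hexamer's read frequency for a factor to its frequency for the tag-only sample.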

Another experiment has as its target ETV5 (Homo sapiens, UniProt P41161 1-510). Conditions: protein: recombinant; tags: N-terminal GST; dsDNA, one strand shown. The procedure, abridged: as §1
The target of the next experiment is HSF1 (Homo sapiens, UniProt Q00613 1-529). Conditions: protein: recombinant; tags: N-terminal GST; chain copies: 3; dsDNA, one strand shown. The essentials: as §1
HSF1, sequence (Q00613 whole entry): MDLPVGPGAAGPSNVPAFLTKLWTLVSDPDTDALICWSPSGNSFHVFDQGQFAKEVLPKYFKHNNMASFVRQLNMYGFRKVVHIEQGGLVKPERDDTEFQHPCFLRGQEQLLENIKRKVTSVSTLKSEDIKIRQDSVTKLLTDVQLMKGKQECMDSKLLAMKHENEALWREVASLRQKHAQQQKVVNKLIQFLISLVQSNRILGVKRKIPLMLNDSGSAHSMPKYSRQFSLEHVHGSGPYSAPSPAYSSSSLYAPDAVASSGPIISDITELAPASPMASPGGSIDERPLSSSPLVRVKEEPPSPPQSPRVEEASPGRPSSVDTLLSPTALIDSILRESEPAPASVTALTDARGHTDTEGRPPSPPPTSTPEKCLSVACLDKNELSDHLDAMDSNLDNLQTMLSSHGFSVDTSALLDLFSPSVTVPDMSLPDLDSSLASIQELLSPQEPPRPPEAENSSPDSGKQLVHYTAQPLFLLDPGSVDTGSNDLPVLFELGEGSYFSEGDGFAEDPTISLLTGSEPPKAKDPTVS
The target in a further experiment is T2, SPIC (Homo sapiens, UniProt Q8N5J4 1-248).
T2 sequence: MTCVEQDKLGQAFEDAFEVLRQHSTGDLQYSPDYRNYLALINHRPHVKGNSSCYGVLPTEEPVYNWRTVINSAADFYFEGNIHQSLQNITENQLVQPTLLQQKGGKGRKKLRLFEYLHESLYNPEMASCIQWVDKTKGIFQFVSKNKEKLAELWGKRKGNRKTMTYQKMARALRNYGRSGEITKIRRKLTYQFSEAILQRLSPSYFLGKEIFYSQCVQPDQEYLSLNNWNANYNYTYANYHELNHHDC
Conditions: protein: recombinant; tags: N-terminal GST; dsDNA, one strand shown. The essentials: as §1

Another experiment concerns the target ELF4 (Homo sapiens, UniProt Q99607 1-663). Conditions: protein: recombinant; tags: N-terminal GST; dsDNA, one strand shown. The procedure, abridged:
as §1

The target in another experiment is T3, ELK4 (Homo sapiens, UniProt P28324-2 1-405).
T3 sequence: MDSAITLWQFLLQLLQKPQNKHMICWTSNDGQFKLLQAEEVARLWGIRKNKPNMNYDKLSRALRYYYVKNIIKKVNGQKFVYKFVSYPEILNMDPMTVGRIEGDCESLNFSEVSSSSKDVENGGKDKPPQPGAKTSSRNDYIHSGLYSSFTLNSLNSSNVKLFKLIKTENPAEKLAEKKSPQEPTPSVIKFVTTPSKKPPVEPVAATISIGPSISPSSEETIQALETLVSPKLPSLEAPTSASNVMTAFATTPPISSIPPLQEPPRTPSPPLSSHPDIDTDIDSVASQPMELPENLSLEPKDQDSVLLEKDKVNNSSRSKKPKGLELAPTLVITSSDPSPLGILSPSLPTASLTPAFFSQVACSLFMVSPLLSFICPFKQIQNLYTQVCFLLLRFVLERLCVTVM
As to conditions: protein: recombinant; tags: N-terminal GST; dsDNA, one strand shown. The essentials: as §1

Another experiment concerns the target T4, ETV2 (Homo sapiens, UniProt O00321 1-342).
T4 sequence: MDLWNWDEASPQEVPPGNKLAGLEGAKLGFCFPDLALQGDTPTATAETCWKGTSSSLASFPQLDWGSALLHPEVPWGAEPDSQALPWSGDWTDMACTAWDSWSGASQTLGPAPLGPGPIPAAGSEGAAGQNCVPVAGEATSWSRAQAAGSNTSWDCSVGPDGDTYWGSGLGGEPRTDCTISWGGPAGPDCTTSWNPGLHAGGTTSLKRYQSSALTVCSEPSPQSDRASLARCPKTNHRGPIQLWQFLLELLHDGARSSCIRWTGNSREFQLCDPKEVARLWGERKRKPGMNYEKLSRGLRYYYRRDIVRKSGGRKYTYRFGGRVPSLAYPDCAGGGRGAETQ
Conditions: protein: recombinant; tags: N-terminal GST; dsDNA, one strand shown. The essentials: as §1

A further experiment concerns the target T5, ELF3 (Homo sapiens, UniProt P78545 1-371).
T5 sequence: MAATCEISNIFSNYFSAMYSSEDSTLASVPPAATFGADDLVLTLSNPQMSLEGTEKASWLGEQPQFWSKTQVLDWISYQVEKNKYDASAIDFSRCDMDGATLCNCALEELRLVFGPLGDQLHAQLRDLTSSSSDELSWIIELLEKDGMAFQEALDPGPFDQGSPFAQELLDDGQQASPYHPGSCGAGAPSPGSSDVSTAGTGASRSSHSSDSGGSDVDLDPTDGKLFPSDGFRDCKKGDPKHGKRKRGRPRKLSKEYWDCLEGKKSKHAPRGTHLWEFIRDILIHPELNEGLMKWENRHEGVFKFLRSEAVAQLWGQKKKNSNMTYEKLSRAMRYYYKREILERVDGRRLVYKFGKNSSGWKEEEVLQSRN
As to conditions: protein: recombinant; tags: N-terminal GST; dsDNA, one strand shown. The essentials: as §1

In the next experiment the target is CRX (Homo sapiens, UniProt O43186 1-299). Conditions: protein: recombinant; tags: N-terminal GST; dsDNA, one strand shown. The essentials: as §1
CRX, sequence (O43186 whole entry): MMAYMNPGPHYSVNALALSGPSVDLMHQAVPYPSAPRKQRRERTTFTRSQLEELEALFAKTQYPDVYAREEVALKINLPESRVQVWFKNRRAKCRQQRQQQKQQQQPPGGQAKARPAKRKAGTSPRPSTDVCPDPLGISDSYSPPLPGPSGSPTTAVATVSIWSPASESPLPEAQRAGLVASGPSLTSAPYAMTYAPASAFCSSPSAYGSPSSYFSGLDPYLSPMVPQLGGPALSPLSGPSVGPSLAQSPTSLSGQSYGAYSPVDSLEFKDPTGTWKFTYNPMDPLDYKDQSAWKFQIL
The target in another experiment is ETV1 (Homo sapiens, UniProt P50549 1-477). As to conditions: protein: recombinant; tags: N-terminal GST; dsDNA, one strand shown. The procedure, abridged: as §1
ETV1, sequence (P50549 whole entry): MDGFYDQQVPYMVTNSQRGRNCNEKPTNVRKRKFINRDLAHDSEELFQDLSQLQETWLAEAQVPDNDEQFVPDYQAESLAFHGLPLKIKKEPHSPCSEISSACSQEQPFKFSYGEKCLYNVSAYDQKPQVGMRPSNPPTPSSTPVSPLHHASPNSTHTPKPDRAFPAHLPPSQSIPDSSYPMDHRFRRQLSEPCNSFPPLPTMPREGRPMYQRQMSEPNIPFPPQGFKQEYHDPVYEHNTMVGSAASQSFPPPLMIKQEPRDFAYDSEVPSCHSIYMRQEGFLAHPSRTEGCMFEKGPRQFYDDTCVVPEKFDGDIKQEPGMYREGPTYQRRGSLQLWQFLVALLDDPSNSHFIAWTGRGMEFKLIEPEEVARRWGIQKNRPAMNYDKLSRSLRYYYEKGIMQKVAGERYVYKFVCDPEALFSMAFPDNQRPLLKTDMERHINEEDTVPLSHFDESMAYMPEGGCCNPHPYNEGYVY
The next experiment concerns the target T6, ERF (Homo sapiens, UniProt P50548 1-548).
T6 sequence: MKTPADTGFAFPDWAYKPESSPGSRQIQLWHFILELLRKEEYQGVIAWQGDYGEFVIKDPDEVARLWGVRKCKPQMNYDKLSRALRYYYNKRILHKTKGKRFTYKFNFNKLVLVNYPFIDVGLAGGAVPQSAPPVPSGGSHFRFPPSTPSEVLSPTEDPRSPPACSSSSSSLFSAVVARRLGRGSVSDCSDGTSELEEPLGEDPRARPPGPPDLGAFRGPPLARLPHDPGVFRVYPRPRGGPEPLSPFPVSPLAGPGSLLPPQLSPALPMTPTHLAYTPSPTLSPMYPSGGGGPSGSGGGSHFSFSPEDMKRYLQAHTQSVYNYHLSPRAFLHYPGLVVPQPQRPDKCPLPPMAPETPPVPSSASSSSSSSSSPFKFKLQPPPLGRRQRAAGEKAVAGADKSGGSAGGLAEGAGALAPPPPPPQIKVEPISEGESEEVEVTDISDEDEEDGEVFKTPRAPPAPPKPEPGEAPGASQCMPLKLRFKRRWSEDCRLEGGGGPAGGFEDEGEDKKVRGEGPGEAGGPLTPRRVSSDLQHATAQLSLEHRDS
As to conditions: protein: recombinant; tags: N-terminal GST; dsDNA, one strand shown. The procedure, abridged: as §1

Another experiment addresses T7, ETV3L (Homo sapiens, UniProt Q6ZN32 1-361).
T7 sequence: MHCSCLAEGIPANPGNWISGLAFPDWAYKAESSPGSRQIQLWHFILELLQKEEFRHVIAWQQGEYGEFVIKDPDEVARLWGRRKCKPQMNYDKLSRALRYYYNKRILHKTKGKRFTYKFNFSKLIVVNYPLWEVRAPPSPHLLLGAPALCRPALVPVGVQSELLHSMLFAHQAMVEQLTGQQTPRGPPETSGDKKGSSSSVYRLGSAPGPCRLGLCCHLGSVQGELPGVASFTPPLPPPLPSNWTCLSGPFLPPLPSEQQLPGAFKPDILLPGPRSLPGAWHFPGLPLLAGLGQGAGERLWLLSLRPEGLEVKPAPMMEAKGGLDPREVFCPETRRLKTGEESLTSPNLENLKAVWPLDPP
As to conditions: protein: recombinant; tags: N-terminal GST; dsDNA, one strand shown. The essentials:
as §1

The next experiment deals with T8, ETS2 (Homo sapiens, UniProt P15036 1-469).
T8 sequence: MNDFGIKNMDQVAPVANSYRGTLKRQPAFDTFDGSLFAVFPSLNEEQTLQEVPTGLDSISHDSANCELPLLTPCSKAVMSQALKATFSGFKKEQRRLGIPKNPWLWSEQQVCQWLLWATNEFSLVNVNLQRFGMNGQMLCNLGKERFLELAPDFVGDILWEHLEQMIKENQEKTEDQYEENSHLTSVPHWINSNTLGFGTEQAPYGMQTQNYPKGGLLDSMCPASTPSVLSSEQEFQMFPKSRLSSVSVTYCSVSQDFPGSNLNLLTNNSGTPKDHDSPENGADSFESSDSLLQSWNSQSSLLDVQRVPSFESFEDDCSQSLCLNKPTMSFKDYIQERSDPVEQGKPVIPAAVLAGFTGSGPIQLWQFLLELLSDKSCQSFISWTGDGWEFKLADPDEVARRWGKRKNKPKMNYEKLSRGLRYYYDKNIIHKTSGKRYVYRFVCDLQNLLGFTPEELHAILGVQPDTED
Conditions: protein: recombinant; tags: N-terminal GST; dsDNA, one strand shown. The essentials:
as §1

The target of another experiment is T9, SPDEF (Homo sapiens, UniProt O95238 1-335).
T9 sequence: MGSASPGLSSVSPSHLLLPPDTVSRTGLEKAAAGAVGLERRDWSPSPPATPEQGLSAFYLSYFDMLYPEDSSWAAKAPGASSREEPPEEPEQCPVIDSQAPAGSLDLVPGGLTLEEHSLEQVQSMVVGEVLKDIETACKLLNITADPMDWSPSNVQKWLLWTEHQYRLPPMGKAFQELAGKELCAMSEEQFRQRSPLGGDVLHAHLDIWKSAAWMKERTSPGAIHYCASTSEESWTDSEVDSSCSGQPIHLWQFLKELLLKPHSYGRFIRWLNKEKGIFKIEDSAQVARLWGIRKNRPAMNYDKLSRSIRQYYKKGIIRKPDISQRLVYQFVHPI
Conditions: protein: recombinant; tags: N-terminal GST; dsDNA, one strand shown. The procedure, abridged:
as §1

The target of the next experiment is T10, ETV7 (Homo sapiens, UniProt Q9Y603 1-341).
T10 sequence: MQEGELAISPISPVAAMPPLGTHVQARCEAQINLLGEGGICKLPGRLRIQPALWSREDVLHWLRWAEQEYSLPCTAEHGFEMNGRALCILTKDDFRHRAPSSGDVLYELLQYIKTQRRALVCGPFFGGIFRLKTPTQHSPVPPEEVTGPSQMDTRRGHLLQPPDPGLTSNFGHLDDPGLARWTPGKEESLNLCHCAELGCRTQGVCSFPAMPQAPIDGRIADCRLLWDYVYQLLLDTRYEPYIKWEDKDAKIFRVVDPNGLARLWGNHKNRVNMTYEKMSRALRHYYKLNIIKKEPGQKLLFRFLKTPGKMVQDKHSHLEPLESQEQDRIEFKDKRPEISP
As to conditions: protein: recombinant; tags: N-terminal GST; dsDNA, one strand shown. The procedure, abridged:
as §1

Another experiment concerns the target T11, ELF5 (Homo sapiens, UniProt Q9UKW6-2 1-255).
T11 sequence: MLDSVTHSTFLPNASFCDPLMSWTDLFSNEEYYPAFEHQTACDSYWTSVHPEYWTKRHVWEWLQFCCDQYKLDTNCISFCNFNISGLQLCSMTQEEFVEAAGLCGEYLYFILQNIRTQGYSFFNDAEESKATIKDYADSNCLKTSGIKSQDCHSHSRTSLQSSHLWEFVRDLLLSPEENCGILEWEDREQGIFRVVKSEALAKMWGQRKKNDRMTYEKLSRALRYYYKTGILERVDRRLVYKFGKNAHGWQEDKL
As to conditions: protein: recombinant; tags: N-terminal GST; dsDNA, one strand shown. The procedure, abridged:
as §1

In another experiment the target is T12, ETV3 (Homo sapiens, UniProt P41162-2 1-143).
T12 sequence: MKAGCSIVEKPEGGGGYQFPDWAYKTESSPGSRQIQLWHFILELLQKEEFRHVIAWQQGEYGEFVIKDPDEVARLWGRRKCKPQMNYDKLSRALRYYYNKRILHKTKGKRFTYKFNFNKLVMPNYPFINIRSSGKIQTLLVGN
As to conditions: protein: recombinant; tags: N-terminal GST; dsDNA, one strand shown. The essentials:
as §1

For a further experiment, the target named is ETV6 (Homo sapiens, UniProt P41212 1-452). Conditions: protein: recombinant; tags: N-terminal GST; dsDNA, one strand shown. The procedure, abridged:
as §1

ETV6, sequence (P41212 whole entry): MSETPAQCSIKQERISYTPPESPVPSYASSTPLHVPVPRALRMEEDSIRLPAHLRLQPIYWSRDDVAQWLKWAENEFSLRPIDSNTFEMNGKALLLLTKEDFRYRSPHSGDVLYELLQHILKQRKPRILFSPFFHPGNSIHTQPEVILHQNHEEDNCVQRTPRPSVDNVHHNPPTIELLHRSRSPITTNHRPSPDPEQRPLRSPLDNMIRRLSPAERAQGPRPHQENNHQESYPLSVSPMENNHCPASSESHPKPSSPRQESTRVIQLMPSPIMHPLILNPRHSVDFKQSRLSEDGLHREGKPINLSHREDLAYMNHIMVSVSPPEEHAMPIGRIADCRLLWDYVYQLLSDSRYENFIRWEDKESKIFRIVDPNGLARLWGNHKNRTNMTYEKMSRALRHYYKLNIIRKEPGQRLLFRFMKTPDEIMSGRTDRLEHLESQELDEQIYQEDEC
ETV5, sequence (P41161 whole entry): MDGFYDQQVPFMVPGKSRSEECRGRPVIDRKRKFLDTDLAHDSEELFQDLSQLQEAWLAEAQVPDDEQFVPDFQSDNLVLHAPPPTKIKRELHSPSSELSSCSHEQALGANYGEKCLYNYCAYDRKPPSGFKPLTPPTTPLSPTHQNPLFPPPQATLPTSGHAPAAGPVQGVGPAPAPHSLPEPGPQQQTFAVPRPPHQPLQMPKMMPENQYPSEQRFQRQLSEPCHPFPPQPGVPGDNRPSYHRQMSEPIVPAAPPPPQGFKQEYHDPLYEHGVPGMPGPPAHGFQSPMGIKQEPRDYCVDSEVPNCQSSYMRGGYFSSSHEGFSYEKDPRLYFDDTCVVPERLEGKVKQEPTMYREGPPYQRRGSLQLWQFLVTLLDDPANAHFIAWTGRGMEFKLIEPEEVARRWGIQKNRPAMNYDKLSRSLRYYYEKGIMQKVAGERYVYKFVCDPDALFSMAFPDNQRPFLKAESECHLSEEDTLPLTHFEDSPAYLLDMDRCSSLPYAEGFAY
ELF4, sequence (Q99607 whole entry): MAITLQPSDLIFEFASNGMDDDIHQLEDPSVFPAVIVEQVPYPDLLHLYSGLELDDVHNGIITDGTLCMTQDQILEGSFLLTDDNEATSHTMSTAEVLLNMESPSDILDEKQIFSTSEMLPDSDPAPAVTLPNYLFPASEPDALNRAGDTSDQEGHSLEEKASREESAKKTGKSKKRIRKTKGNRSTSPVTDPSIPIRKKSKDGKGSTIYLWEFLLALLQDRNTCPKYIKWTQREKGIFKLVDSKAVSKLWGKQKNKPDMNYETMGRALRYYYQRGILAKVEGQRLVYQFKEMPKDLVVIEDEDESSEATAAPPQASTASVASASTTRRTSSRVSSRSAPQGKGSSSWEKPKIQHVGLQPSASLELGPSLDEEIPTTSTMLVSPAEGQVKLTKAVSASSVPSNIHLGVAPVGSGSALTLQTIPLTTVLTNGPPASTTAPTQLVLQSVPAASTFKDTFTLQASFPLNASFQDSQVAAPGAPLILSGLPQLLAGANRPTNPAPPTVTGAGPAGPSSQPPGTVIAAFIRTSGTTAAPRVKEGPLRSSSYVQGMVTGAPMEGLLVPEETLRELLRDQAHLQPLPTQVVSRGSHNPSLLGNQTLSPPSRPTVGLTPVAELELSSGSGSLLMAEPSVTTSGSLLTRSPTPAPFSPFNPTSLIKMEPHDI

Consider TTCGCC, for which the binding signal with FEV is 1.19 fold enrichment (6-mer frequency, TF over GST control); with ETV5, 1.13 fold enrichment (6-mer frequency, TF over GST control); with HSF1, 1.14 fold enrichment (6-mer frequency, TF over GST control); with SPIC, 1.32 fold enrichment (6-mer frequency, TF over GST control); with ELF4 it was 1.05 fold enrichment (6-mer frequency, TF over GST control); in the experiment with ELK4 it was 1.08 fold enrichment (6-mer frequency, TF over GST control). Moreover, the binding signal with ETV2 is 1.1 fold enrichment (6-mer frequency, TF over GST control); with ELF3, 1.08 fold enrichment (6-mer frequency, TF over GST control); in the experiment with CRX, 1 fold enrichment (6-mer frequency, TF over GST control); in the experiment with ETV1 it was 1.13 fold enrichment (6-mer frequency, TF over GST control); with ERF, 1.14 fold enrichment (6-mer frequency, TF over GST control); with ETV3L, 1.27 fold enrichment (6-mer frequency, TF over GST control). Besides, the binding signal in the experiment with ETS2 is 1.12 fold enrichment (6-mer frequency, TF over GST control); in the experiment with SPDEF, 1.1 fold enrichment (6-mer frequency, TF over GST control); with ETV7 it was 1.18 fold enrichment (6-mer frequency, TF over GST control); with ELF5, 1.04 fold enrichment (6-mer frequency, TF over GST control); with ETV3 it was 1.08 fold enrichment (6-mer frequency, TF over GST control); with ETV6 it was 1.16 fold enrichment (6-mer frequency, TF over GST control).
